ATXN2 expr inh = Primary qHTS for Inhibitors of ATXN expression | HEK-293 ATXN2-luciferase reporter, luminescence, 24 h | Potency, µM (highest dose often 57 µM), hits mostly inhibitors | hit rate 0.72% among 360,000 | AID 1745845, 2022; note: nearly all actives have a fitted effect of over 55% in size
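qHTS (up to 57 uM final) was run with 24 h compound exposure of reporter cells at 37 °C. Each well was multiplexed: SteadyGlo luminescence measured ATXN2-luciferase expression after a fluorogenic Gly-Phe-AFC viability readout (25 uM final).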
HT1080-NT tox = qHTS for induction of synthetic lethality in tumor cells producing 2HG: qHTS for the HT-1080-NT fibrosarcoma cell line | HT-1080-NT fibrosarcoma viability, CellTiter-Glo ATP luminescence, 48 h | hit rate 1.6% among 360,000 | Potency, µM (doses to about 46.1 µM), hits mostly cytotoxic;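 note: NT is the 2HG producing partner of a matched IDH1 knockdown line; nearly all actives have a fitted effect of over 55% in size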
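750 cells/well, RPMI + 5% FBS; 2 h settle, compound pin-transfer, 48 h at 37 degrees C. CellTiter-Glo 10 min RT, luminescence. Normalized to DMSO and media-only wells.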
KB-3-1 tox = qHTS assay for MDR1-selective chemotherapeutics: Primary screen using the parental adenocarcinoma cell KB-3-1; KB-3-1 viability, CellTiter-Glo ATP luminescence, 72 h; AID 1347075, 2019; Potency, µM (series often up to 46.1 µM), most hits filed as cytotoxic; hit rate 1.4% among 400,000; note: nearly all actives have a fitted effect of over 60% in size
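Parental KB-3-1 viability, qHTS format: 72 h compound exposure, 37 °C; CellTiter-Glo; media-only wells and DMSO plates as controls; concentration-effect fits on corrected data.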
HT1080 IDH1KD tx = qHTS for induction of synthetic lethality in tumor cells producing 2HG: qHTS for the HT-1080-IDH1KD cell line; HT-1080 IDH1 knockdown viability, ATP luminescence, 48 h; hit rate 2% among 360,000; Potency, µM (top dose mostly 46.1 µM), actives largely listed as cytotoxic; AID 686971, 2013
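In this qHTS, HT-1080 cells depleted of IDH1 are exposed for 48 h at 37 °C to compound titrations. Toxicity is scored from CellTiter-Glo luminescence, with DMSO as full viability and medium alone as none.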
S2 tox = Viability Counterscreen for Primary qHTS for Inhibitors of ATXN expression; S2 cells (HEK-293 line with an ATXN2-luciferase reporter) viability, CellTiter-Fluor protease fluorescence, 24 h; hit rate 0.49% among 400,000; AID 651635, 2014; Potency, µM (titrated, usually from 56.7 µM), usual class: cytotoxic; note: nearly all actives have a fitted effect of over 40% in size
KB-V1 MDR tox = qHTS assay for MDR1-selective chemotherapeutics: Primary screen using the drug-selected MDR subline cells KB-V1; Potency, µM (highest dose often 46.1 µM), actives largely listed as cytotoxic; KB-V1 MDR cells viability, CellTiter-Glo, 72 h; hit rate 3.4% among 400,000; note: nearly all actives have a fitted effect of over 60% in size
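Readout: CellTiter-Glo luminescence, 10 min after addition. Cells: KB-V1 MDR subline, 72 h at 37 degrees C with compound. Analysis: corrected, normalized data fitted to concentration-effect curves.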
Large screens that a line does not name were inactive; ! = not confirmed by another sample. Sampled rows, rich in hits. Any-hit rate of the full collection: about 6.2%. Calls come from the whole dose curve; as a rule, active = well fitted curve in the direction sought with a large enough effect; inconclusive = small, poorly fitted or top-dose-only effect, or another doubt; inactive = no such curve, though single readings can be large; an effect the other way counts as inactive or inconclusive.

C/C=C1\C[N@@+]2(C)CC[C@@]34C(=C(C=O)[C@H]1C[C@H]32)Nc1ccccc14	none (no result: ATXN2 expr inh, HT1080-NT tox, KB-3-1 tox, HT1080 IDH1KD tx, KB-V1 MDR tox)
CC(=O)NCC(N)C(=O)c1ccc(C)cc1 (stereo not drawn)	none (no result: ATXN2 expr inh, KB-3-1 tox, S2 tox, KB-V1 MDR tox)
COc1ccccc1N1CCN(Cc2ccccc2Cl)CC1	KB-V1 MDR tox 20.6µM
CCCCCCC[n+]1ccc(-c2cc[n+](CCCCCCC)cc2)cc1	HT1080-NT tox inconclusive, KB-3-1 tox inconclusive, HT1080 IDH1KD tx inconclusive
CC(C)C[C@H]1C(=O)N2CCC[C@H]2[C@]2(O)O[C@](NC(=O)[C@@H]3C=C4c5cccc6[nH]c(Br)c(c56)CC4N(C)C3)(C(C)C)C(=O)N12 (stereo partly drawn)	HT1080 IDH1KD tx inconclusive, KB-V1 MDR tox inconclusive
C[C@]12CCC(=O)C=C1C=CC1C2CC[C@@]2(C)C1CC[C@@H]2O (stereo partly drawn)	KB-3-1 tox inconclusive, KB-V1 MDR tox 3.66µM
CC12CCC(=O)C=C1CC(N1CC1)C1C2CCC2(C)C(O)CCC12 (stereo not drawn)	KB-3-1 tox inconclusive, KB-V1 MDR tox inconclusive
COc1ccc2c(c1)[nH]c1c(C)nccc12	KB-3-1 tox inconclusive, KB-V1 MDR tox 23.1µM!
CC1(c2ccccc2)CC(C)(C)N2C(=O)C3(C(C#N)=C(N)Oc4cc(O)ccc43)c3cccc1c32 (stereo not drawn)	ATXN2 expr inh inconclusive, HT1080-NT tox inconclusive, HT1080 IDH1KD tx inconclusive, S2 tox inconclusive, KB-V1 MDR tox 20.6µM
O=C(c1ccccc1Cl)N1CCC(c2nc3ccccc3s2)CC1	S2 tox inconclusive, KB-V1 MDR tox 13µM (no result: HT1080-NT tox, HT1080 IDH1KD tx)
CCCCn1c(-c2nonc2NC(=O)c2ccccc2Cl)nc2ccccc21	KB-3-1 tox 3.26µM, S2 tox inconclusive, KB-V1 MDR tox inconclusive (no result: ATXN2 expr inh)
CCOc1cccc(CNCCc2c(C)[nH]c3ccc(OC(F)(F)F)cc23)c1O	HT1080-NT tox inconclusive, HT1080 IDH1KD tx 18.4µM, S2 tox inconclusive, KB-V1 MDR tox 23.1µM (no result: ATXN2 expr inh)
O=c1[nH]c(=O)n(CCc2ccccc2)c(O)c1C=NCCN1CCNCC1	none
COc1cccc(OC)c1C1=NCC(=O)Nc2c1oc1ccc(Br)cc21	HT1080-NT tox inconclusive, HT1080 IDH1KD tx 2.91µM, S2 tox inconclusive, KB-V1 MDR tox inconclusive
CCC(C)NC(=O)CCC(=O)OC1O[C@H]2OC3(C)CC[C@H]4[C@H](C)CCC(C1C)C24OO3 (stereo partly drawn)	HT1080-NT tox 7.31µM, KB-3-1 tox 5.17µM, HT1080 IDH1KD tx 7.31µM, S2 tox inconclusive
N#Cc1ncc(N=Cc2ccc(N(CCCl)CCCl)cc2)s1	ATXN2 expr inh inconclusive, HT1080-NT tox inconclusive, KB-3-1 tox inconclusive, HT1080 IDH1KD tx 10.3µM
Cc1cc(NC(=O)CCl)nn1C	HT1080-NT tox inconclusive, KB-3-1 tox 13µM, HT1080 IDH1KD tx inconclusive, KB-V1 MDR tox 20.6µM
CC(=NCc1ccc2c(c1)OCO2)c1c(O)n(-c2ccccc2)c(=O)[nH]c1=O	KB-3-1 tox inconclusive, HT1080 IDH1KD tx inconclusive
CC(C(O)c1ccccc1)N(C)C/C=C/c1ccccc1 (stereo not drawn)	none (no result: HT1080-NT tox, KB-3-1 tox, HT1080 IDH1KD tx, KB-V1 MDR tox)
Cc1[nH]c2ccc(OC(F)(F)F)cc2c1CCNCc1ccc(Cl)cc1	ATXN2 expr inh 20µM, HT1080-NT tox inconclusive, KB-3-1 tox inconclusive, HT1080 IDH1KD tx 14.6µM, S2 tox inconclusive, KB-V1 MDR tox inconclusive
Cc1oc(-c2ccc(Cl)cc2)nc1CN1C(=O)CN=C(c2ccccc2)c2ccccc21	ATXN2 expr inh inconclusive, S2 tox inconclusive (no result: HT1080-NT tox, HT1080 IDH1KD tx)
C=C1C(=O)O[C@@H]2C[C@@H](C)[C@@H]3C=CC(=O)[C@@]3(C)[C@@H](OC(C)=O)[C@H]12	ATXN2 expr inh 1.12µM, HT1080-NT tox 6.51µM, KB-3-1 tox inconclusive, HT1080 IDH1KD tx 4.61µM, KB-V1 MDR tox 14.6µM (no result: S2 tox)
C[N+](C)(C)CC1CCCC(C[N+](C)(C)C)C1=O (stereo not drawn)	ATXN2 expr inh inconclusive, HT1080-NT tox inconclusive, KB-3-1 tox inconclusive, HT1080 IDH1KD tx 3.66µM, S2 tox inconclusive, KB-V1 MDR tox inconclusive
Cc1oc(-c2ccccc2F)nc1CS(=O)(=O)CC(=O)N1CCN(c2cccc(C(F)(F)F)c2)CC1	ATXN2 expr inh inconclusive, S2 tox inconclusive (no result: HT1080-NT tox, HT1080 IDH1KD tx)
Cc1ccc(C(=O)c2cn(CC(=O)Nc3ccc(C(C)C)cc3)c3nc(C)ccc3c2=O)cc1	S2 tox inconclusive (no result: HT1080-NT tox, HT1080 IDH1KD tx)
CCOC(=O)C1=C(N)Oc2cc(C)oc(=O)c2C12C(=O)N1c3c(cccc32)C(C)CC1(C)C (stereo not drawn)	none

Screening data: PubChem BioAssay, National Center for Advancing Translational Sciences (NCATS)
